For 53 molecules, Potency and activity change, negative = inhibition results are on record in PubChem BioAssay AID411 (National Center for Advancing Translational Sciences (NCATS), 2006).

SMILES strings stand for the structures. Hit rate of the full screen: of about 72,000 compounds, about 1,600 (2.2%) were called active. Entries that show only a call come without a potency. For the sample, actives were picked, then their nearest neighbours and some compounds at random. Values without a mark were called inactive. Calls come from the whole dose curve; as a rule, active = well fitted inhibition curve with a large enough effect; inconclusive = small, poorly fitted or top-dose-only effect; inactive = flat fitted curve, though single readings scatter.
Potency is the fitted concentration of half-maximal effect.

Chain of Luciferin 4-monooxygenase (Photinus pyralis) (P08659 whole entry, looked up): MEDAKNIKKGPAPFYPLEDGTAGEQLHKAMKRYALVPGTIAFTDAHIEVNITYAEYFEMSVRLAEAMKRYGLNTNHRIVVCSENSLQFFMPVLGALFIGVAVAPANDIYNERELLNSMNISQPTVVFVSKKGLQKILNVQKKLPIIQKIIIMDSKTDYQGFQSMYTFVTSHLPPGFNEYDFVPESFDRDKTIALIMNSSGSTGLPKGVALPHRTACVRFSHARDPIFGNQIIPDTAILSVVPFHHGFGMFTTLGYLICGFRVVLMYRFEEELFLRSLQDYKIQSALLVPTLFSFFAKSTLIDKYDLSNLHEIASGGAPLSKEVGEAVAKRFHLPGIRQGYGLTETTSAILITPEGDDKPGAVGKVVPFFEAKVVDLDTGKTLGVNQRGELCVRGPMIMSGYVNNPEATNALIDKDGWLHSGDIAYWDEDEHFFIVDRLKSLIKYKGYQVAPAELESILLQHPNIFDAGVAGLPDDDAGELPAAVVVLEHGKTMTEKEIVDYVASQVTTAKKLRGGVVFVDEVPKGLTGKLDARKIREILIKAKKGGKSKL

For this experiment, the target named is Luciferin 4-monooxygenase (Photinus pyralis) (UniProt P08659). The experiment is described as follows: qHTS Assay for Inhibitors of Firefly Luciferase. Note: nearly all actives have a fitted effect of over 40% in size. As to conditions: purified firefly luciferase, luminescence, 8 min; series mostly up to 57.1 µM. Here is the method:
To aid in the interpretation of high-throughput screening (HTS) results derived from luciferase-based assays, we used quantitative HTS, an approach that defines the concentration-response behavior of each library sample, to profile the ATP-dependent luciferase from Photinus pyralis against more than 72 000 samples. Luciferase (PKLight, Cambrex Corporation) was assayed for its ability to generate light using ATP and luciferin as substrates. The ATP concentration in the assay (10 uM) was within the linear range of enzyme activity for the assay conditions used. See following reference for further details: [1] Auld DS, Southall NT, Jadhav A, Johnson RL, Diller DJ, Simeonov A, Austin CP, Inglese J. Characterization of chemical libraries for luciferase inhibitory activity. J Med Chem. 2008 Apr 24;51(8):2372-86. Auld DS, Zhang YQ, Southall NT, Rai G, Landsman M, Maclure J, Langevin D, Thomas CJ, Austin CP, Inglese J. A Basis for Reduced Chemical Library Inhibition of Firefly Luciferase Obtained from Directed Evolution. J. Med. Chem., 2009, 52 (5), pp 1450#1458 [3] Auld DS, Thorne N, Nguyen DT, Inglese J. A specific mechanism for nonspecific activation in reporter-gene assays. ACS Chem Biol. 2008 Aug 15;3(8):463-70. Auld DS, Thorne N, Maguire WF, Inglese J. Mechanism of PTC124 activity in cell-based luciferase assays of nonsense codon suppression. Proc Natl Acad Sci U S A. 2009 Mar 3;106(9):3585-90. Inglese J, Auld DS, Jadhav A, Johnson RL, Simeonov A, Yasgar A, Zheng W, Austin CP. Quantitative high-throughput screening: a titration-based approach that efficiently identifies biological activities in large chemical libraries. Proc Natl Acad Sci U S A. 2006 Aug 1;103(31):11473-8.
Four uL of substrate mix (final concentration, 50 mM imidazole pH 7.2, 50 mM KCl, 7 mM MgCl2, 10 uM ATP, 0.01% Tween 20, 0.05% BSA) was dispensed into white 1536 well plates. Twenty-three nL of compound was delivered by a pin tool and 2 uL of luciferase detector mix (PKLight, Cambrex) was added. Following 8-minute incubation at ambient temperature, luminescence was measured by a ViewLux (Perkin Elmer) at 5 seconds exposure/plate.
Turning to `Cn1c(=NC(=O)CSCC(=O)N2CCCCC2)sc2ccccc21`, the Potency entry is “inactive”.
As for `COC(=O)c1sccc1NC(=O)c1csc2c1CCCC2`, the Potency entry is “inactive”.
Regarding `CCOc1cc(C)c(Cl)cc1S(=O)(=O)n1nnc2ccccc21`, the Potency entry was “inactive”.
Turning to `CCc1cccc2c3c([nH]c12)C(CC)(CC(=O)O)OCC3` (stereo not drawn), the Potency result is “inactive”.
Take `COC(=O)c1ccc2c(=O)n(CC3CCCO3)c(=S)[nH]c2c1` (stereo not drawn): the Potency result was “inactive”.
For `CC(C)(C)c1csc(NC2=NS(=O)(=O)c3ccccc32)n1`, the Potency is 7.94 µM (active).
Still for that read-out and setting: with `CC(C)(C)c1ccc(C(=O)CSc2ncn[nH]2)cc1` the figure was 15.8 µM (active); with `c1ccc(-c2[nH]ncc2-c2nc3ccccc3[nH]2)cc1`, “inactive”.
Take `COc1ccc(-c2nn(-c3ccccc3)cc2C(=O)Nc2nc(CC(C)=O)ns2)cc1`: the Potency result is “inactive”.
As to `CCOc1ccc(-c2nnn(CC(=O)N3CCN(c4ccc(F)cc4)CC3)n2)cc1OCC`, the Potency entry was “inactive”.
As to `CCn1ccnc1C[C@@H]1COc2ccccc2O1`, the Potency entry is “inactive”.
On to `CCOc1cc2c(cc1OCC)C(C(=O)O)C(c1ccc(OC)c(O)c1)N(C)C2=O` (stereo not drawn), for which the Potency result is “inactive”.
`CCOc1ccc(N2C(=O)CC(N(O)c3ccccc3)C2=O)cc1` (stereo not drawn): the Potency entry was “inactive”.
Take `CN(c1ccccc1)c1ccc(/C=c2\s/c(=C(/C#N)C(=O)C(C)(C)C)n(Cc3ccco3)c2=O)cc1`: the Potency entry is “inactive”.
Same read-out and setting: with `Cc1ccc(OCC(=O)Nc2ccc(-c3nnc(-c4ccco4)o3)cc2)cc1` the entry was “inactive”; with `CCOC(=O)N1CCC(NC(=O)c2cnn3ccccc23)CC1`, “inactive”; with `CCc1cc2c(=O)c(-c3ccon3)c(N)oc2cc1OC`, 3.98 µM (active).
Regarding `Cc1occc1C(=O)N1CCCc2ccccc21`, the Potency entry was “inactive”.
The same measure, in the same setting: with `Cc1nc2cc(S(=O)(=O)C(F)(F)F)ccc2s1` the entry was “inactive”.
As for `O=C(O)C1CCN(c2ncnc3ccc(-c4ccccc4C(F)(F)F)cc23)CC1`, the activity change, negative = inhibition is 0.203% [at 2.29 µM].
With `Cc1cc(C)n2nc(C(=O)Oc3ccc4c(c3)OCO4)nc2n1`, the Potency result was “inactive”.
With `O=C(c1ccco1)N1CCC[C@@]2(CCN(Cc3nccs3)C2)C1`, the activity change, negative = inhibition was 2.02% [at 11.4 µM].
As to `CCC(=O)N1c2ccc(S(=O)(=O)CCC(=O)N3CCN(c4ccccc4)CC3)cc2CC1C` (stereo not drawn), the Potency result was “inactive”.
Consider `NS(=O)(=O)c1cc(Cl)c(Cl)c(S(N)(=O)=O)c1`, for which the Potency entry was “inactive”.
On to `CCOC(=O)c1sc(NC(=O)c2cc(S(=O)(=O)N3CCOCC3)ccc2C)nc1C`, for which the Potency entry was “inactive”.
As for `COC(=O)c1cn(C)c2ccc(S(=O)(=O)N3CC(C)CC(C)C3)cc2c1=O` (stereo not drawn), the Potency result was “inactive”.
As to `CC(C)=CCC/C(C)=C/CO/N=C1/C[C@@H](O)[C@@H](O)[C@@H]2[C@@H]3C(=O)N(C(C)(C)C)C(=O)[C@H]3CC[C@H]12`, the activity change, negative = inhibition is 0.109% [at 11.4 µM].
In the case of `O=C(Nc1ccc2c(c1)OCCO2)C1CCCN(c2ncccn2)C1` (stereo not drawn), the Potency is 10 µM (active).
The same measure, in the same setting: the entry for `O=C(Nc1ccncc1)c1c(F)cccc1F` is “inactive”.
For the molecule `O=C(c1cccc(C(=O)N2CCc3ccccc32)n1)N1CCc2ccccc21`, the Potency entry was “inactive”.
On the same count and under the same terms, with `O=C(c1cnn2ccccc12)N1CCc2ccccc21` the figure was 12.6 µM (active).
Take `CCCCN(CCCC)CCC(O)c1cc2c(Cl)cc(Cl)cc2c2cc(C(F)(F)F)ccc12` (stereo not drawn): the activity change, negative = inhibition was -2.13% [at 25.5 µM].
Consider `COc1ccc2[nH]c3c(=O)n(Cc4ccco4)cnc3c2c1`, for which the Potency result is “inactive”.
Regarding `COc1ccc(-c2cc3ccc(OCc4nn[nH]n4)cc3oc2=O)cc1`, the Potency was 3.16 µM (active).
On to `COc1ccc(CCNC(=O)c2ccco2)cc1`, for which the Potency entry was “inactive”.
With `CCOc1ccc(C(C)C)cc1S(=O)(=O)n1nc(C)cc1C`, the Potency result was “inactive”.
The same measure, in the same setting: with `CCOC(=O)C1C(=O)C=C(c2ccc(OC)cc2)CC1c1ccco1` (stereo not drawn) the figure was 25.1 µM (active); with `CC1CCC(NS(=O)(=O)c2ccc3c(c2)n(C)c(=O)c(=O)n3C)CC1` (stereo not drawn), “inactive”.
Turning to `COc1ccccc1CNc1ccnc(-c2c(C)noc2C)n1`, the activity change, negative = inhibition is -0.167% [at 2.29 µM].
In the case of `OCCCN1c2ccccc2Nc2nnc(-c3ccccc3)cc21`, the Potency is 3.98 µM (active).
Consider `Cc1cccc(NC(=O)COc2ccccc2C)n1`, for which the Potency result was “inactive”.
In the case of `O=S(=O)(c1cccs1)N1CCN(Cc2ccccc2)CC1`, the Potency result is “inactive”.
Same read-out and setting: the entry for `COC(=O)CNS(=O)(=O)c1ccc(Cc2ccc(S(=O)(=O)NCC(=O)OC)cc2)cc1` is “inactive”.
In the case of `Cc1ccnc(NC(=O)c2ccc(NC(=O)c3ccco3)cc2)c1`, the Potency was 25.1 µM (active).
Same read-out and setting: the entry for `CCN1C(=O)/C(=C\N2CCN(c3ccccc3)CC2)SC1=S` is “inactive”; for `Cc1ccc2nc(-c3ccc(SCC(=O)Nc4cc(C)on4)nc3)[nH]c2c1` it is 2.51 µM (active); for `CC(=O)Cc1nsc(NC(=O)c2csc3c2CCCC3)n1` it is “inactive”.
Still for that read-out and setting: the entry for `Cc1nc(SCC(=O)Nc2cc(C)on2)c2c(C)c(C)sc2n1` is “inactive”.
For the molecule `CCn1nc(C(=O)OCC(=O)N2c3ccccc3CC2C)c2ccccc2c1=O` (stereo not drawn), the Potency result is “inactive”.
Turning to `CC(=O)N1CCC2(CCCN(Cc3ccccc3)C2)CC1`, the activity change, negative = inhibition was -1.06% [at 11.4 µM].
Turning to `CC(C)C(=O)N1CCN(c2nc(-c3ccccc3)c3c(c2C#N)CC(C)(C)OC3)CC1`, the activity change, negative = inhibition is 0.212% [at 25.5 µM].
On to `CCCCc1cc(=O)oc2cc(C)cc(OCc3nn[nH]n3)c12`, for which the Potency entry is “inactive”.
Turning to `CCOc1ccc(OCc2ccc(C(=O)Nc3cccc(C)n3)o2)cc1`, the Potency entry is “inactive”.
